These results are taken from PubChem BioAssay AID2501 (Southern Research Specialized Biocontainment Screening …, 2010).

Each structure is given as a SMILES string. The whole screen tested about 2,200 compounds, of which about 1,200 (55%) were called active. Cut-off not given; nearly all actives show IC50 up to about 92 µM. So high a share suggests a set chosen from earlier hits. This is one part of the list.

This assay in a line: counter assay for TAg ATPase ADP read-out – biochemical, ADP-Hunter, fluorescence, counter-screen (AID 2501).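 Further: purified T antigen ATPase.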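 On inhibition: 0% = enzyme with vehicle and 100% = reference inhibitor wells; higher means more inhibition.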 The settings on record: series mostly up to 100 µM; inhibition: at the top concentration. For orientation: Counterscreens check selectivity or assay interference.
On to `CCCCNC(=S)N(CCN(C)C)Cc1cc2cc3c(cc2[nH]c1=O)OCCO3`, for which the inhibition (in general, the drop in the measured response relative to a control, in per cent) was 1.93% (inactive).

`CC(=O)c1cccc(NC(=O)N2CCCC2C(=O)NCc2ccccc2)c1` (configuration not stated): the “inhibition” value was -22.4% (inactive).

With `O=C(c1ccc2ncsc2c1)N1CCN(c2ccc(O)cc2)CC1`, the IC50 was 3.9 µM (active).

In the case of `Cc1nnc(NC(=O)c2cc(-c3ccco3)nc3ccccc23)s1`, the “inhibition” value is -14.3% (inactive).

Turning to `CC/C(=N\NC(=O)CCC(=O)NCc1ccccc1)c1ccc(O)cc1`, the IC50 was 9.43 µM (active).

On to `Brc1ccc(-c2nn3c(-c4ccco4)nnc3s2)o1`, for which the “inhibition” value was -1.31% (inactive).

In the case of `COc1cc(/C=N/n2c(-c3n[nH]c4c3CCC4)n[nH]c2=S)ccc1O`, the IC50 is 5.13 µM (active).

In the case of `O=C1/C(=C/c2ccncc2)SC(=S)N1Nc1ccccc1`, the IC50 is 77.6 µM (active).

In the case of `Cc1ccc(S(=O)(=O)N2CCCOC2CNC(=O)C(=O)NCCc2c[nH]c3ccccc23)cc1` (configuration not stated), the “inhibition” value is 18.5% (inactive).

As for `Cc1nnc(SCc2ccccc2)n1CC1CCCO1` (configuration not stated), the IC50 was 70.8 µM (active).

Turning to `N#CC1=C(N)C2=C(N3CCCCC3)CCCC2C1(C#N)C#N` (configuration not stated), the IC50 was 8.2 µM (active).

Regarding `CCOC(=O)NNc1ccc2nonc2c1[N+](=O)[O-]`, the “inhibition” value is 10.1% (inactive).

On to `Cc1occc1-c1nnc(SCC(=O)c2ccccc2)n1CC1CCCO1` (configuration not stated), for which the “inhibition” value is -2.27% (inactive).

Take `O=C(C1=C[C@@H](c2ccc(Br)cc2)C[C@@H](OCCCCO)O1)N1CCOCC1`: the “inhibition” value was 10.4% (inactive).

Turning to `CCN(CC)c1ccc(NC(=O)CCNS(=O)(=O)c2ccc3c(c2)CCC(=O)N3)c(C)c1`, the IC50 was 7.36 µM (active).

As to `CC[N+]1(CC(O)COC2CC(C)CC(C)(C)C2)CCOCC1` (configuration not stated), the “inhibition” value is -12.7% (inactive).

`CCCCN(CC)Cc1ccc(CNC(=S)Nc2ccc(C)cc2Cl)o1`: the “inhibition” value was 13.6% (inactive).

As for `COc1cc(/C=N/NC2=NCCCCC2)ccc1O`, the IC50 was 4.15 µM (active).

Take `CCC[n+]1c2ccccc2cc2ccccc21`: the “inhibition” value is -11.8% (inactive).

For `O=[N+]([O-])c1cc([N+](=O)[O-])c2cccnc2c1Oc1ccccc1O`, the IC50 was 21.8 µM (active).

Regarding `COc1ccc(-c2csc(NNC3=NCCCCC3)n2)cc1`, the IC50 is 40 µM (active).

Take `Cc1nnc(C)c2c(C)n(-c3ccc4ncccc4c3)c(C)c12`: the “inhibition” value is -11.1% (inactive).

Regarding `Cc1ccc(NC(=O)C(CC(C)C)NC(N)=O)cc1Cl` (configuration not stated), the “inhibition” value is -6.45% (inactive).

On to `CCCCn1c(-c2cccc3ccccc23)nc2cc3[nH]c(=O)c(C(C)C)nc3cc21`, for which the “inhibition” value was -11% (inactive).

`CC(=O)Nc1sc(N/N=C\c2ccco2)nc1-c1cccs1`: the IC50 was 74 µM (active).

Consider `Cc1cc(=O)[nH]c(N/N=C/c2c[nH]c3ccccc23)n1`, for which the IC50 was 5.41 µM (active).

`CN(C)c1ccc(NC(=S)NCC2CCCO2)cc1` (configuration not stated): the IC50 is 7.16 µM (active).

Regarding `CSS(=O)(=O)c1cccc2cccnc12`, the “inhibition” value is 5.86% (inactive).

Turning to `O=C1CCCC2=C1C(c1ccc(Br)cc1)c1c([nH]c(=S)[nH]c1=O)N2` (configuration not stated), the IC50 was 92 µM (active).

In the case of `Oc1ccc2ccccc2c1N=Nc1ccccc1F`, the IC50 is 7.8 µM (active).

With `O=C(O)c1cc(S(=O)(=O)Nc2ccc3oc(=O)sc3c2)ccc1O`, the “inhibition” value was 13.4% [at 50 µM] (inactive).

Consider `CC(C)Oc1ccc(C(=O)Nc2ccc(N(C)C)cc2)cc1`, for which the IC50 is 12.1 µM (active).

`CCN(CC)c1ccc(NC(=S)NC(=O)C2CCC2)cc1`: the IC50 is 7.07 µM (active).

As for `Cc1c(N=C2NC(=O)/C(=C/c3ccc(O)cc3)S2)c(=O)n(-c2ccccc2)n1C`, the IC50 is 10 µM (active).

`CCN(CC)CCNC(=O)CCCCn1c(=S)[nH]c2c([nH]c3ccc(OC)cc32)c1=O`: the IC50 was 4.99 µM (active).

With `O=C(NO)c1ccc(C(=O)N(C2CCCCC2)C2CCCCC2)cc1`, the “inhibition” value is 18.3% (inactive).

On to `NC(=O)Cn1c(=O)n(Cc2ccco2)c(=O)c2c3c(sc21)CCCCC3`, for which the “inhibition” value is -31.5% (inactive).

For `CCc1cccc2c(C(=O)CN3C(=O)NC(C)(c4cccc5ccccc45)C3=O)c[nH]c12` (configuration not stated), the “inhibition” value is -8% (inactive).

Take `C/C(CC(=O)Nc1ccc(N(C)C)cc1)=N\NC(=O)c1ccncc1`: the IC50 is 7.2 µM (active).

For the molecule `COc1ccccc1N1CCN(/N=C/c2ccc(O)c(O)c2)CC1`, the IC50 was 5.45 µM (active).

For `CCC1CCCCN1S(=O)(=O)c1ccc(NC(=O)c2nc(S(C)(=O)=O)ncc2Cl)cc1` (configuration not stated), the “inhibition” value is 14.9% (inactive).

Consider `Cc1c(NC(=O)COC(=O)COc2ccc(Nc3ccccc3)cc2)c(=O)n(-c2ccccc2)n1C`, for which the IC50 is 8.78 µM (active).

Turning to `O=c1oc2ccccc2c2oc3cc(O)c(O)cc3c12`, the IC50 is 8.13 µM (active).

With `O=C(O)C1OC(Oc2c(-c3ccc(O)c(O)c3)oc3cc(O)cc(O)c3c2=O)C(O)C(O)C1O` (configuration not stated), the IC50 was 8.72 µM (active).

On to `CC(C)Nc1nc(Cl)nc(Nc2ccccc2)n1`, for which the “inhibition” value was -23.3% (inactive).

In the case of `O=C(Nc1ccc(S(=O)(=O)N2CCCC2)cc1)N1c2ccccc2Sc2ccccc21`, the “inhibition” value was 1.56% (inactive).

On to `CN1CCc2cccc3c2C1Cc1ccc(O)c(O)c1-3` (configuration not stated), for which the “inhibition” value is -64.7% (inactive).

In the case of `CCCCC(CC)CN=C(N)NC(N)=NCCCCCCN=C(N)NC(N)=NCC(CC)CCCC` (configuration not stated), the “inhibition” value was -22% (inactive).

For the molecule `COc1ccc(/C=N/NC(=O)CCc2n[nH]c(=O)[nH]c2=O)cc1O`, the IC50 was 7.94 µM (active).

On to `O=C(O)C(Cc1ccccc1)N1C(=O)/C(=C/C=C/c2ccco2)SC1=S` (configuration not stated), for which the “inhibition” value was -0.25% (inactive).

With `COC(=O)c1ccc(-c2ccc(/C=N/N3C(=O)C4C5C=CC(C6CC56)C4C3=O)o2)cc1` (configuration not stated), the “inhibition” value was -39.7% (inactive).

For the molecule `COc1ccc(-c2c(C)nn3c(-c4ccccc4)cc(C)nc23)cc1`, the “inhibition” value is -13.8% (inactive).

`CN1c2ccc(C=O)c3c(C=O)ccc(c23)N(C)C1(C)C`: the IC50 was 17.5 µM (active).

Regarding `COc1cc(/C=C(\C#N)C(=O)N2CCCCC2)ccc1O`, the IC50 (in general, the concentration that gives 50% inhibition) was 5.73 µM (active).

For `Nc1ccc(-c2nc3c(Cl)cc(N)cc3[nH]2)cc1`, the IC50 was 4.91 µM (active).

`CCOc1cccc(=O)c2c(C)n(-c3ccc(C(=O)O)cc3)c(C)c12`: the “inhibition” value was -5.55% (inactive).

Turning to `O=C(O)CCC1c2cc3c4cc2OC2Oc5cc6c(cc51)C(CCC(=O)O)c1cc5c7cc1OC(O6)c1cc6cc(c1)Oc1cc(cc(C(=O)O)c1)Oc1cc8cc(c1)C(Oc1cc(c(cc1C5CCC(=O)O)C3CCC(=O)O)OC(O4)c1cc(cc(c1)Oc1cc(cc(C(=O)O)c1)O8)Oc1cc(cc(C(=O)O)c1)Oc1cc(cc2c1)Oc1cc(cc(C(=O)O)c1)O6)O7` (configuration not stated), the “inhibition” value was -0.04% (inactive).

Turning to `Cc1nn(-c2ccc(Cl)cc2)c2[nH]c(=O)c(CNCc3ccc4c(c3)OCO4)cc12`, the “inhibition” value was -5.68% (inactive).

Take `COc1ccc(NC(=O)c2c(Cl)cnn2C)c(C)c1`: the “inhibition” value was -1.21% (inactive).

Consider `N=C1/C(=C\c2ccc(Br)o2)C(=O)N=C2SC(CC(=O)N3CCCCC3)=NN12`, for which the “inhibition” value was 0.15% (inactive).

Consider `O=C1SC(SCc2ccccc2)=N/C1=C\c1ccco1`, for which the “inhibition” value was -6.58% (inactive).

Turning to `Cc1cc2nc3ccc(N(C)C)cc3nc2cc1N`, the IC50 is 90.6 µM (active).

Turning to `O=C1C(=Cc2ccc(Br)o2)C(=O)c2ccccc21`, the “inhibition” value is 29.5% [at 50 µM] (inactive).

As for `COc1ccc(Nc2ccc(OC)cc2)cc1`, the IC50 is 11.3 µM (active).

In the case of `CC1(C)C(/C=C/C=C/C=C/C=C2\N(CCCCS(=O)(=O)O)c3ccc4ccccc4c3C2(C)C)=[N+](CCCCS(=O)(=O)[O-])c2ccc3ccccc3c21`, the IC50 is 10.5 µM (active).

On to `COc1cc(/C=N/NC(=O)CC#N)cc(Br)c1O`, for which the IC50 was 6.13 µM (active).

Take `Cc1nc(Cl)cc(N/N=C/c2ccc(O)cc2)n1`: the IC50 is 4.8 µM (active).

Regarding `Cc1cc(OCC(=O)N2CCN(c3ccc(F)cc3)CC2)c2c(C)cc(=O)oc2c1`, the “inhibition” value is -42.5% (inactive).

Consider `C=C1C(=O)O[C@@H]2[C@H]3O[C@]3(C)CC/C=C(\C)CC[C@@H]12`, for which the “inhibition” value is -11.7% (inactive).

For `Cc1n[nH]c(=O)nc1Nc1ccc(O)cc1`, the IC50 was 2.48 µM (active).

As for `COCc1cc(CN2CCN(CCc3ccccc3)C(CCO)C2)ccc1OC` (configuration not stated), the “inhibition” value is -22.7% (inactive).

For `CCCc1cc(=O)[nH]c(Nc2ccc(O)cc2)n1`, the half-inhibitory concentration (IC50) was 3.17 µM (active).

Consider `CCCNC(=O)NS(=O)(=O)c1ccc(Cl)cc1`, for which the “inhibition” value was 14.3% (inactive).

For `N#Cc1ccsc1NC(=O)CN1CCN(c2ccc(O)cc2)CC1`, the IC50 is 6.3 µM (active).

Take `O=[N+]([O-])c1ccc(SCCc2ccncc2)cc1`: the “inhibition” value was -30.2% (inactive).

Consider `COc1ccc(N2CCC(CNC(=S)Nc3c(C)cccc3C)C2)cc1` (configuration not stated), for which the IC50 is 7.45 µM (active).

As to `COc1ccccc1CNC(=O)COC(=O)c1c(C)nn(-c2ccccc2)c1Cl`, the “inhibition” value was -21.6% (inactive).

As for `CCC(C)NC(=O)CC(c1ccccc1)c1cc(C)ccc1O` (configuration not stated), the “inhibition” value is 10.9% (inactive).

For `N#C/C(=C\c1ccc(O)c([N+](=O)[O-])c1)C(=O)NCc1ccccc1`, the “inhibition” value is 22% (inactive).

Take `CCOc1cc(/C=C2\SC(=O)N=C2N)ccc1O`: the IC50 was 4.18 µM (active).

For the molecule `Cc1[nH][nH]c(=O)c1C(c1ccc(-c2cccc(Cl)c2)o1)c1c(C)[nH][nH]c1=O`, the “inhibition” value is -31.4% (inactive).

For `Oc1ccc2c(c1)oc1cc(O)ccc12`, the IC50 is 4.05 µM (active).

For `Oc1ccc2[nH]ccc2c1`, the IC50 was 2.23 µM (active).

In the case of `COc1cccc(C2C(C(C)=O)=C(O)C(=O)N2CCNCCO)c1` (configuration not stated), the “inhibition” value is 9.86% (inactive).

For `NNC(=O)C(=O)Nc1ccc(O)cc1`, the IC50 was 5.13 µM (active).

Regarding `c1ccc(CNc2ncnc3ccccc23)cc1`, the IC50 is 4.18 µM (active).

`O=C(O)c1ccc(COc2ccccc2C=C2C(=O)c3ccccc3C2=O)cc1`: the “inhibition” value was 15.4% (inactive).

Turning to `CC(=O)N(C1=C(Cl)C(=O)c2ccccc2C1=O)c1ccc(C(=O)O)cc1`, the “inhibition” value was 13.6% [at 50 µM] (inactive).

Turning to `COC(=O)C1=C(O)/C(=C\c2ccc(CNS(=O)(=O)c3ccccc3)o2)N=C1C`, the “inhibition” value is -5.11% (inactive).

Regarding `COc1ccccc1NC(=O)Oc1ccc(NC(=O)c2ccco2)cc1`, the IC50 is 3.94 µM (active).

As to `CCCc1cc(=O)oc2cc(C)c(CN3CCCC3)c(O)c12`, the “inhibition” value was -145% (inactive).

On to `O=C1CSC(=Nc2ccc(O)cc2)N1c1ccc(O)cc1`, for which the IC50 was 3.6 µM (active).
